“And” between values parts separate entries of the source, which are not always exact repeats. Equal values may be shown once. Results filed as inconclusive are left out. The source made the active and inactive calls. Unless noted, calls come from the whole dose curve; as a rule, active = well fitted curve in the direction sought with a large enough effect; inconclusive = small, poorly fitted or top-dose-only effect, or another doubt; inactive = no such curve, though single readings can be large; an effect the other way counts as inactive or inconclusive.
Legend:
[1] = Cell Viability - Hek293 (AID 427;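 active = compounds whose dose-response curve shows a full or clear partial loss of cell viability, called from curve shape rather than a numeric limit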;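 note: potency is the fitted concentration of half-maximal effect; cells exposed to compound for 40 hours at 37 °C before reading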); details: qHTS
Summary of the method: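 HEK293 cells in complete medium were exposed to compound for 40 hr at 37 °C, then cellular ATP was read by CellTiter-Glo luminescence. Data were normalized to DMSO (basal) and 100 uM tamoxifen (100% inhibition), and AC50 came from Hill fits.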

[2] = Cell Viability - N2a (AID 540); details: N2a mouse neuroblastoma cell viability; activity change, negative = cytotoxicity: at 92.2 µM (top of the series);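 note: plate controls were DMSO alone for no effect and tamoxifen control for full effect; nearly all actives have a fitted effect of over 45% in size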
Summary of the method: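 Luminescent ATP signal (CellTiter-Glo, 20 min at room temperature) served as the viability read-out after N2a cells were treated with compounds for 40 hours at 37 °C. Concentration-response data were fitted to the Hill equation for AC50.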

[3] = Cellular Toxicity (caspase-3) SHSY5Y (AID 657); details: SH-SY5Y caspase-3 activation, DMSO zero, 10 µM staurosporine = 100%; series mostly up to 91.7 µM
Summary of the method: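 Luminescent caspase-3/7 readout (aminoluciferin release) in SH-SY5Y cells after 16 h compound exposure in complete medium. Activity scaled between DMSO basal and 10 uM staurosporine as 100%; concentration-response fitted to Hill equation for AC50.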

[4] = Cellular Toxicity (caspase-3) Mesangial (AID 660); details: mesangial cells, normalized: DMSO 0%, 100 µM tamoxifen 100%; series mostly up to 91.7 µM;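 note: combined caspase 3 and 7 activity read by Caspase-Glo luminescence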
Summary of the method: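 Mesangial cells, 1000/well, 5 h settle at 37 °C; compound 16 h, 37 °C; Caspase-Glo 3/7 reagent 20 min RT; luminescence. Norm.: DMSO = 0%, tamoxifen 100 uM = 100%. AC50, Hill fit.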

[5] = Cellular Toxicity (caspase-3) H-4-II-E (AID 663); details: H-4-II-E rat hepatoma; Potency: caspase-3 activation; series mostly up to 92.2 µM;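 note: cells exposed to compound for 16 hr before readout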
Summary of the method: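 Rat hepatoma H-4-II-E cells (1500/well) plated 5 hr, then exposed to compound titrations for 16 hr at 37 °C. Caspase-Glo 3/7 luminescence read after 20 min at RT; data normalized to DMSO and 100 uM tamoxifen, AC50 from Hill fits.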

[6] = Cellular Toxicity (caspase-3) NIH 3T3 (AID 666); details: NIH 3T3 caspase-3 activation, apoptosis/toxicity; series mostly up to 92.2 µM;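 note: caspase signal read after 16 h compound exposure; 0% = DMSO basal and 100% = 100 µM tamoxifen stimulation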
Summary of the method: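 Luminescence from aminoluciferin released by caspase-3/7 cleavage of a peptide substrate served as read-out. Mouse fibroblast NIH 3T3 cells were exposed to compounds over a concentration range for 16 hours, and AC50 values came from standard Hill modelling.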

[7] = MultiTox-Fluor Cytotoxicity Assay - LYMP1-002 - Dead Cells (AID 960); details: LYMP1-002 lymphoblastoid cells, dead-cell protease fluorescence; series mostly up to 46.1 µM; note: nearly all actives have a fitted effect of over 60% in size; note: potency is the fitted concentration of half-maximal effect
Summary of the method: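 LYMP1-002 cells 2500/well; 5 hr 37 C pre-incubation; compound 16 hr 37 C; MultiTox-Fluor reagent 60 min RT; dead-cell fluor Ex/Em 485/520. Norm. to DMSO (0%) vs 15 uM tetraoctylammonium bromide (100%); Hill AC50.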

[8] = Cell Viability - LYMP2-009 (AID 968); details: LYMP2-009 lymphoblastoid cell viability; series mostly up to 92.2 µM;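 note: cells exposed to compound for 24 h at 37 °C; nearly all actives have a fitted effect of over 55% in size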; note: potency is the fitted concentration of half-maximal effect
[9] = target: Vitamin D3 receptor (Homo sapiens) (UniProt P11473); test: qHTS assay for small molecule antagonists of vitamin D receptor signaling (AID 588541; calls by dose curve;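 note: receptor activated by calcitriol during compound treatment; % is set by controls: 0 for no effect and ±100 for the full control effect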); details: HEK293T VDR-UAS-bla, beta-lactamase ratio, antagonist mode; series mostly up to 76.7 µM
Vitamin D3 receptor (Homo sapiens), sequence (P11473 whole entry, looked up): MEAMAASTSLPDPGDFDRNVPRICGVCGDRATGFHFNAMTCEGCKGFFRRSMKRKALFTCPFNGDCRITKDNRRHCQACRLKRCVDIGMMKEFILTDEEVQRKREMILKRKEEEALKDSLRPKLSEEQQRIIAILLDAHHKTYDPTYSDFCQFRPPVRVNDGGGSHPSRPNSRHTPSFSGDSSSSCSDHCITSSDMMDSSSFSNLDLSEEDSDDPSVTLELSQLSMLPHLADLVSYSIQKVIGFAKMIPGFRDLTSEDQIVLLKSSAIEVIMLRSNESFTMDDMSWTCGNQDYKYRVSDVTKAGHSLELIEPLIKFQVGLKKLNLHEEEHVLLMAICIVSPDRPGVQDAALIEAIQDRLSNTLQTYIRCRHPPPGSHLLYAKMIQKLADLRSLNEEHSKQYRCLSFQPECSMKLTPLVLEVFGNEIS
Summary of the method: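 VDR-UAS-bla HEK293T cells in 2% charcoal-stripped FBS were stimulated with 1-alpha,25-dihydroxyvitamin D3 (3 nM final) plus compound for 16 h at 37 C. The beta-lactamase CCF4 readout was normalized to 50 nM agonist and DMSO, and Hill fits gave IC50.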

[10] = qHTS assay for small molecule agonists of retinoid X receptor alpha signaling (AID 588544; calls by dose curve;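 for activation: 0% = DMSO basal wells and 100% = reference agonist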); details: HEK293T RXRa-UAS-bla, beta-lactamase reporter, 18 h; 530 nm emission
[11] = target: Retinoic acid receptor RXR-alpha (Homo sapiens) (UniProt P19793); test: as above; details: HEK293T RXRa-UAS-bla, beta-lactamase reporter, 18 h; series mostly up to 76.7 µM
Retinoic acid receptor RXR-alpha (Homo sapiens), sequence (P19793 whole entry, looked up): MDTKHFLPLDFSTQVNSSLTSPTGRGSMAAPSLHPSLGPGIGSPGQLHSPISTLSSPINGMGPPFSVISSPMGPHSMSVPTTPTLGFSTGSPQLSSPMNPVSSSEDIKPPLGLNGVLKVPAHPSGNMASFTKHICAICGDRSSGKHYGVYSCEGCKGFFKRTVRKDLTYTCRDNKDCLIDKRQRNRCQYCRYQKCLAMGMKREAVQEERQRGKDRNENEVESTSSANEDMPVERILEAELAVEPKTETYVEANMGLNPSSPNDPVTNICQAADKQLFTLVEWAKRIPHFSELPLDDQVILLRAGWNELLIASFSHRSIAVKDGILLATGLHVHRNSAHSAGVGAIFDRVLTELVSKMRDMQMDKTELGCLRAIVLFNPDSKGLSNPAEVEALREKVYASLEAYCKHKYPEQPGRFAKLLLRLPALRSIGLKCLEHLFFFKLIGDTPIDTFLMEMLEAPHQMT

[12] = target: Thyroid hormone receptor beta (Homo sapiens) (UniProt P10828); test: qHTS assay for small molecule antagonists of thyroid hormone receptor beta signaling (AID 588547; active = well fitted inhibition curve with a large enough effect in the signal ratio, with a control signal flat, not every such curve was filed as active; the % refers to the signal ratio;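 note: cells stimulated with 0.4 nM T3 agonist during compound exposure; % is set by controls: 0 for no effect and ±100 for the full control effect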); details: TR-UAS-bla HEK293, beta-lactamase ratio, antagonist mode, 18 h
Thyroid hormone receptor beta (Homo sapiens), sequence (P10828 whole entry, looked up): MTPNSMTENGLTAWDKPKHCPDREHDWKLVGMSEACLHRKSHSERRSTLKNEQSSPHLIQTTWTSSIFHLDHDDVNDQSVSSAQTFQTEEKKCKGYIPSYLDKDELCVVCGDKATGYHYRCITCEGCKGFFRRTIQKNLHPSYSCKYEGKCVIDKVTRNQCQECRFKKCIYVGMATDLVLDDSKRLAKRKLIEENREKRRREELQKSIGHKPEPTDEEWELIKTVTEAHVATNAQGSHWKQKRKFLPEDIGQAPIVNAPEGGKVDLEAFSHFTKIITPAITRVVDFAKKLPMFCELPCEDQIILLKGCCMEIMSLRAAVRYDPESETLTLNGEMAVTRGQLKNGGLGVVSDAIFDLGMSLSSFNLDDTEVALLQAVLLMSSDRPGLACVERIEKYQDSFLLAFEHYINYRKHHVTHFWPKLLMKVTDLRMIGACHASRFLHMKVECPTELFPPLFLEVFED
Summary of the method: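 TR-UAS-bla GripTite HEK293 cells in 2% charcoal/dextran FBS medium; compounds 0.59 nM to 92 uM with T3 at 0.4nM final, 18 h at 37 C. Beta-lactamase read by CCF4 fluorescence (460/530 nm); Hill fits gave IC50 and efficacy.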

[13] = qHTS assay for small molecule disruptors of the mitochondrial membrane potential - 5 hr assay (AID 651755; calls by dose curve; note: nearly all actives have a fitted effect of over 40% in size; note: potency is the fitted concentration of half-maximal effect); details: JC-1-type ratio dye; series mostly up to 92.2 µM
Summary of the method: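 HepG2 cells (2,000/well), attached overnight, exposed to compound 5 hr at 37C, then Mito-MPS dye 30 min. Fluorescence read for monomers (490/535 nm) and aggregates (540/590 nm).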

[14] = target: Nuclear receptor ROR-gamma (Homo sapiens) (UniProt P51449); test: qHTS assay for small molecule antagonists of the retinoid-related orphan receptor gamma (ROR-gamma) signaling pathway (AID 651802); details: ROR-gamma antagonist cell reporter assay; series mostly up to 92.2 µM; note: nearly all actives have a fitted effect of over 60% in size; note: potency is the fitted concentration of half-maximal effect
Nuclear receptor ROR-gamma (Homo sapiens), sequence (P51449 whole entry, looked up): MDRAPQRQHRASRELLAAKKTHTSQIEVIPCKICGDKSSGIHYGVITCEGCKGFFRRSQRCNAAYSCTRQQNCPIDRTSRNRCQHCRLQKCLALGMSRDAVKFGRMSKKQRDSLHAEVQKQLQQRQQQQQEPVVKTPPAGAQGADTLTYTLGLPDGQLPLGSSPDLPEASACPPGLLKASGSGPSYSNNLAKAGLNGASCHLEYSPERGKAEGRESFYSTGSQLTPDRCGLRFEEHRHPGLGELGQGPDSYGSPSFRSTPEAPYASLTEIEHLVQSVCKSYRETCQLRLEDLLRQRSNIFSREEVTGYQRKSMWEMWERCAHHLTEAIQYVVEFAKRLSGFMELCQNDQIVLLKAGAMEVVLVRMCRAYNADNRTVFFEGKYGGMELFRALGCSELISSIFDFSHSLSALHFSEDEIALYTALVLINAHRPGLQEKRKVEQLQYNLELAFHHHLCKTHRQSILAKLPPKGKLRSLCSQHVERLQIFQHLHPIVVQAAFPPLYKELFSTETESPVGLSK
Summary of the method: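 CHO, TET-inducible ROR + RORE-LUC reporter, 1536-well qHTS. Compound pinned, doxycycline added, 16hr 37C/5% CO2. ONE-Glo, 30 min RT, luminescence; signal drop scored as antagonism.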

[15] = qHTS assay for small molecule agonists of the antioxidant response element (ARE) signaling pathway measured by Nrf2-dependant transcriptional activity - cell viability counter screen (AID 720653; active = well fitted curve in the direction sought with a large enough effect in the repeat runs; an effect the other way counts as inactive or inconclusive; note: % is set by controls: 0 for no effect and ±100 for the full control effect); details: ARE-bla HepG2 viability, CellTiter-Glo ATP luminescence, 16 h; stronger effect = lower value
Summary of the method: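 ARE-bla HepG2 cells treated with compounds for 16 h at 37C; this counter screen measures viability as intracellular ATP by CellTiter-Glo luminescence after 30 min at room temperature.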

[16] = qHTS assay for cell viability of HEK293 cells (AID 743288); details: ATP luminescence (CellTiter-Glo), 18 h, stronger effect = lower value; note: % is set by controls: 0 for no effect and ±100 for the full control effect; nearly all actives have a fitted effect of over 50% in size
Summary of the method: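 Environmental chemicals tested in qHTS format against parental HEK293 cells; 18 h treatment, 37 C; read-out ATP luminescence (CellTiter-Glo), 30 min RT development.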

[17] = Cell Viability - LYMP2-001 (AID 921); details: LYMP2-001 lymphoblastoid cell viability; series mostly up to 92.2 µM;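 note: cells exposed to compound for 24 h at 37 °C; nearly all actives have a fitted effect of over 70% in size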; note: potency is the fitted concentration of half-maximal effect
Summary of the method: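 CellTiter-Glo luminescence (intracellular ATP) after 24 hr compound exposure at 37 C, 2500 lymphoblastoid cells/well in complete medium. AC50 fitted with standard Hill equation; tetraoctylammonium bromide positive control.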

[18] = qHTS assay for small molecule disruptors of the mitochondrial membrane potential - 1 hr assay (AID 651754; calls by dose curve; note: nearly all actives have a fitted effect of over 35% in size; note: potency is the fitted concentration of half-maximal effect); details: series mostly up to 92.2 µM
Summary of the method: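 HepG2, 2,000 cells/well, overnight attachment; cpd or DMSO 1 hr, 37C/5% CO2; Mito-MPS dye 30 min, 37C; fluorescence monomer (490/535) and aggregate (540/590).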

[19] = Cell Viability - SH-SY5Y (AID 544); details: SH-SY5Y neuroblastoma cell viability; viability change, negative = cytotoxic: at 92.2 µM (top of the series); note: nearly all actives have a fitted effect of over 55% in size
Summary of the method: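 Luminescent ATP read-out (CellTiter-Glo) measures loss of viable SH-SY5Y neuroblastoma cells after 40 hr compound exposure at 37 °C. AC50 values derive from standard Hill modelling of qHTS concentration-response data.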

[20] = Cell Viability - LYMP2-006 (AID 978); details: LYMP2-006 lymphoblastoid cell viability, qHTS; series mostly up to 92.2 µM;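 note: cells exposed to compound for 24 hours; nearly all actives have a fitted effect of over 60% in size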; note: potency is the fitted concentration of half-maximal effect; for activity change, negative = cytotoxicity: % is set by controls: 0 for no effect and ±100 for the full control effect
Summary of the method: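 qHTS, 1536-well; 2500 cells/well, 5 hr 37 C; cpd 24 hr 37 C; CellTiter-Glo 30 min RT; luminescence. Tetraoctylammonium bromide pos. ctrl. AC50 via Hill eqn.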

Nc1ccc([N+](=O)[O-])cc1N
inactive: Potency [1] > 92 µM | Potency [2] | outcome [3] | outcome [4] | Potency [5] | Potency [6] | Potency [7] | Potency [8] | outcome [9] | outcome [11] | activity change % (negative = inhibition) [12] 8.39% and -11.3% | Potency [13] | max response [15] 0.262% and -5.88% | max response [16] 7.69% and 2.35%
-12.1%: max response [10]
active: Potency [14] 42.2 µM

Oc1c(Cl)c(Cl)cc(Cl)c1Cl
19.2%: max response [10]
active: Potency [18] 42.2 µM | Potency [14] 21.1 µM
inactive: outcome [3] | Potency [5] | Potency [6] | Potency [17] | Potency [7] | outcome [11] | activity change % (negative = inhibition) [12] 23.1%

Nc1c(Br)cc([N+](=O)[O-])cc1[N+](=O)[O-]
active: Potency [18] 21.1 µM | Potency [13] 26.6 µM
inactive: Potency [1] > 92 µM | Potency [19] | outcome [3] | outcome [4] | Potency [5] | Potency [6] | Potency [17] | Potency [7] | Potency [8] | Potency [20] | outcome [9] | outcome [11] | Potency [14] | max response [15] 13.3% | max response [16] -10.1%
-9.23%: max response [10]

COC(C)(C)C
9.16%: max response [10]
inactive: Potency [1] > 92 µM | Potency [2] | Potency [19] | outcome [3] | outcome [4] | Potency [5] | Potency [6] | Potency [17] | Potency [7] | Potency [8] | Potency [20] | outcome [9] | outcome [11] | activity change % (negative = inhibition) [12] -17.3% | Potency [18] | Potency [13] | Potency [14] | max response [15] 4.13% | max response [16] -5.4%

O=[N+]([O-])c1ccccc1CCl
-8.73%: max response [10]
active: Potency [14] 42.2 µM
inactive: Potency [1] > 92 µM | Potency [2] | Potency [19] | outcome [3] | outcome [4] | Potency [5] | Potency [6] | Potency [7] | outcome [9] | outcome [11] | activity change % (negative = inhibition) [12] 8.81% | Potency [18] | Potency [13] | max response [15] -9.56% | max response [16] 2.01%

Cc1cc(C)cc(OP(=O)(Oc2cc(C)cc(C)c2)Oc2cc(C)cc(C)c2)c1
inactive: Potency [1] > 92 µM | Potency [19] | outcome [3] | Potency [5] | Potency [6] | Potency [17] | Potency [8] | Potency [20] | outcome [9] | outcome [11] | activity change % (negative = inhibition) [12] 2.87% | max response [15] -9.8% | max response [16] -21.5%
-11.1%: max response [10]
active: activity change, negative = cytotoxicity [2] -83.5% | Potency [7] 31.6 µM | Potency [18] 11.9 µM | Potency [14] 26.6 µM

CN1CSC(=S)N(C)C1
active: viability change, negative = cytotoxic [19] -83% | Potency [17] 12.6 µM | Potency [8] 31.6 µM | Potency [20] 39.8 µM
inactive: Potency [2] | outcome [3] | Potency [5] | Potency [7] | outcome [9] | activity change % (negative = inhibition) [12] 21.7% and -19% | Potency [18] | Potency [13] | Potency [14] | max response [15] -1.99% and -0.305% | max response [16] -15.3%
